This is an account of results in PubChem BioAssay (EPA / NIEHS).

Read-out in test [1]: Forkhead box O1 (FOXO1), FOXO1 (gene 2308)
Nature of the test: LTEA_HepaRG_FOXO1: Life Technologies and Expression Analysis (LTEA) Assay for Forkhead box O1 (FOXO1) using HepaRG (AID 2283456). The settings on record: mRNA level, 48 h; actives raise or lower the signal. An outline of the steps:
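Differentiated human HepaRG cells in serum-free induction medium were exposed in duplicate for 48 h to eight half-log concentrations (top 100 uM, 0.5% DMSO). FOXO1 mRNA was measured by TaqMan qRT-PCR, normalised to ACTB, GAPDH and POLR2A, and fitted bidirectionally against DMSO.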

Read-out in test [2]: growth arrest and DNA damage 45 (GADD45A), GADD45A (gene 1647)
Nature of the test: LTEA_HepaRG_GADD45A: Life Technologies and Expression Analysis (LTEA) Assay for growth arrest and DNA damage 45 (GADD45A) using HepaRG (AID 2283458). The settings on record: mRNA level, 48 h; actives raise or lower the signal. An outline of the steps: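 Human HepaRG liver cells are treated in duplicate for 48 h with chemicals in 0.5% DMSO, highest concentration 100 uM. Expression is read by qRT-PCR and analyzed in both directions against vehicle.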

Read-out in test [3]: Forkhead box O3 (FOXO3), FOXO3 (gene 2309)
The test can be described thus: LTEA_HepaRG_FOXO3: Life Technologies and Expression Analysis (LTEA) Assay for Forkhead box O3 (FOXO3) using HepaRG (AID 2283459). The settings on record: mRNA level, 48 h; actives raise or lower the signal. In a few lines:
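Differentiated human HepaRG cells in serum-free induction medium were exposed in duplicate for 48 h to eight half-log concentrations up to 100 uM in 0.5% DMSO. FOXO3 mRNA was quantified by qRT-PCR, normalized to ACTB, GAPDH and POLR2A, with bidirectional fitting versus DMSO.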

Read-out in test [4]: ABC Transporter (ABCB1), ABCB1 (gene 5243)
The test can be described thus: LTEA_HepaRG_ABCB1: Life Technologies and Expression Analysis (LTEA) Assay for ABC Transporter (ABCB1) using HepaRG (AID 2283460). The settings on record: mRNA level, 48 h; actives raise or lower the signal. An outline of the steps: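 Differentiated human HepaRG cells, plated 48 h then switched to serum-free induction medium, were exposed in duplicate to eight half-log concentrations up to 100 uM in 0.5% DMSO for 48 h. ABCB1 mRNA was measured by TaqMan qRT-PCR, normalized to ACTB/GAPDH/POLR2A.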

Read-out in test [5]: growth arrest and DNA damage 45 (GADD45B), GADD45B (gene 4616)
Nature of the test: LTEA_HepaRG_GADD45B: Life Technologies and Expression Analysis (LTEA) Assay for growth arrest and DNA damage 45 (GADD45B) using HepaRG (AID 2283461). The settings on record: mRNA level, 48 h; actives raise or lower the signal. In a few lines:
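Human HepaRG monolayers receive chemicals for 48 h at eight half-log concentrations, highest 100 uM, in 0.5% DMSO. Expression is measured by TaqMan qRT-PCR and normalized to ACTB, GAPDH and POLR2A.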

Read-out in test [6]: ABC Transporter (ABCC3), ABCC3 (gene 8714)
The test can be described thus: LTEA_HepaRG_ABCC3: Life Technologies and Expression Analysis (LTEA) Assay for ABC Transporter (ABCC3) using HepaRG (AID 2283462). The settings on record: mRNA level, 48 h; actives raise or lower the signal. In a few lines: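 Transcriptional change of ABCC3 in HepaRG after 48 h treatment, determined by qRT-PCR normalized to endogenous controls. Concentrations spanned eight half-log steps to 100 uM in 0.5% DMSO.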

Read-out in test [7]: ABC Transporter (ABCB11), ABCB11 (gene 8647)
Nature of the test: LTEA_HepaRG_ABCB11: Life Technologies and Expression Analysis (LTEA) Assay for ABC Transporter (ABCB11) using HepaRG (AID 2283463). The settings on record: mRNA level, 48 h; actives raise or lower the signal. An outline of the steps:
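Differentiated human HepaRG cells were exposed for 48 h in serum-free induction medium to eight half-log concentrations up to 100 uM in 0.5% DMSO. ABCB11 mRNA was quantified by qRT-PCR, normalized to ACTB, GAPDH and POLR2A, and fitted bidirectionally versus DMSO.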

Read-out in test [8]: ABC Transporter (ABCC2), ABCC2 (gene 1244)
The test can be described thus: LTEA_HepaRG_ABCC2: Life Technologies and Expression Analysis (LTEA) Assay for ABC Transporter (ABCC2) using HepaRG (AID 2283464). The settings on record: mRNA level, 48 h; actives raise or lower the signal. An outline of the steps:
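After plating and 48 h culture, HepaRG medium is replaced with serum-free induction medium and chemicals are added (8 concentrations, max 100 uM, 0.5% DMSO) for 48 h. Total RNA then undergoes qRT-PCR for ABCC2 with housekeeping normalization.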

A short description of test [9]: CEETOX_H295R_TESTO: CeeTox H295R High-throughput Steroidogenesis Assay for Testosterone (TESTO) (AID 2283457). The settings on record: actives raise or lower the signal. The method, then: CEETOX_H295R is a cell-based, multiplexed-readout assay that uses H295R, a human adrenal gland cell line, with measurements taken at 48 hours after chemical dosing in a 96-well plate.CEETOX_H295R_TESTO is one of 23 assay component(s) measured or calculated from the CEETOX_H295R assay. It is designed to make measurements of hormone induction, a form of inducible reporter, as detected with […] by HPLC-MS-MS technology.Data from the assay component CEETOX_H295R_TESTO was analyzed into 1 assay endpoint. This assay endpoint, CEETOX_H295R_TESTO, was analyzed with bidirectional fitting relative to DMSO as the negative control and baseline of activity. Using a type of inducible reporter, gain or loss-of-signal activity using HPLC-MS-MS was used to understand synthesis of Testosterone in H295R cell line at 48hr of chemical exposure. To generalize the intended target to other relatable targets, this assay endpoint is annotated to the steroid hormone intended target family, where the subfamily is androgens.
Cell culture and media preparation procedures were conducted in accordance with OECD Test No. 456 guidelines, with minor modifications. H295R cells (ATCC CRL-2128) were expanded for 5 passages and frozen in batches in liquid nitrogen. Prior to the steroidogenesis assay, H295R cells were thawed and passed at least 4 times. The maximum passage was 10. Cells were maintained in a 1:1 mixture of DMEM/F12 supplemented with 5ml/L ITS+ Premix (BD Bioscience) and 12.5 ml/L Nu-Serum (BD Bioscience). After seeding cells into 96-well plates at 50-60% confluency, cells were allowed to adhere overnight. […] Test chemicals were incubated for 48 hours, then the medium was removed and split into 2 vials containing approximately 75uL each, and stored at -80 C prior to hormone analysis. For steroid quantification, media samples were shipped to OpAns, LLC (Durham, NC) on dry ice, and samples were thawed to room temperature prior to liquid-liquid extraction. Steroid hormones were extracted from media samples using methyl tertbutyl ether (MTBE). An extra derivatization with dansyl chloride was included for estrogen (estrone and estradiol) detection only. Steroid hormones were separated by HPLC, eluted using a reverse phase C18 gradient with electrospray positive ionization, followed by quantification by tandem mass spectrometry (MS/MS). Data were acquired on a MassHunter Workstation Acquisition version B03.01 (Agilent Technologies, Inc.) and processed using MassHunter Quantitative Analysis for QQQ. Accuracy was determined for each hormone analyte from 3 standards to determine upper and lower limits of quantification (ULOQ and LLOQ, respectively) using a 7-point standard curve. Precision and accuracy of the extraction and quantification methods were calculated as the percent relative standard deviation (%RSD) of the spiked standards and percent spiked standard recovered, respectively. […] Test medium was removed following chemical exposure, and cell viability was evaluated in the same wells by MTT. […] Absorbance was read at 570 and 650nm using a Packard Fusion microplate reader. Background correction of absorbance units was used to determine percent change relative to controls. […] When a test chemical reduced cell viability to 20% - 70%, the test chemical was diluted 10-fold and re-evaluated, but if cell viability was <20%, then the test chemical was diluted 100-fold and re-evaluated. […]

Read-out in test [10]: Broad substrate specificity ATP-binding cassette transporter ABCG2 (Homo sapiens) (UniProt Q9UNQ0)
The test can be described thus: LTEA_HepaRG_ABCG2: Life Technologies and Expression Analysis (LTEA) Assay for ABC Transporter (ABCG2) using HepaRG (AID 2283465). The settings on record: mRNA level, 48 h; actives raise or lower the signal. In a few lines:
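Differentiated HepaRG cells in serum-free induction medium were exposed for 48 h, in duplicate, to eight half-log concentrations up to 100 uM in 0.5% DMSO. ABCG2 mRNA was measured by TaqMan qRT-PCR, normalized to ACTB, GAPDH and POLR2A, and fitted bidirectionally versus DMSO.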

The structures appear in SMILES notation. The source made the active and inactive calls. How the source made its calls: active means hit-call score of the fitted dose curve at least 0.9, where 1 is the maximum; inactive means score below 0.9.

Broad substrate specificity ATP-binding cassette transporter ABCG2 (Homo sapiens), sequence (Q9UNQ0 whole entry, looked up): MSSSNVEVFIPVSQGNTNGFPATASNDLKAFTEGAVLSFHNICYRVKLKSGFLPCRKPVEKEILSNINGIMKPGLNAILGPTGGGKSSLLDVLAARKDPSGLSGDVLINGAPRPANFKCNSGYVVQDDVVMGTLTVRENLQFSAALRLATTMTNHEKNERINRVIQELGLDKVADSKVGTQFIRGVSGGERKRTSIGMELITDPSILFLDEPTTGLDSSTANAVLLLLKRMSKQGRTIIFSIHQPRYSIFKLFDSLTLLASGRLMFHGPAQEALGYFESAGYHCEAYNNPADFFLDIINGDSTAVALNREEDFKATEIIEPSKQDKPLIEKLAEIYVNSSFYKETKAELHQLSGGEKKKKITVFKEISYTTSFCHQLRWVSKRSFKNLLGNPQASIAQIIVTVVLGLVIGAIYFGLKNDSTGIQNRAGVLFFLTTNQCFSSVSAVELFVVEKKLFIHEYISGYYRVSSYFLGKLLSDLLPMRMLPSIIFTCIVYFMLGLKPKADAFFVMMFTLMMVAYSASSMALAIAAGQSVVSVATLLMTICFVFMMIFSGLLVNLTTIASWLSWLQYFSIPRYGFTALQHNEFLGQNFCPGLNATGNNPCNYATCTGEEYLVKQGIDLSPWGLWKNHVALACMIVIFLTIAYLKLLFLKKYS

Take `O=C(O)[C@H](O)[C@@H](O)C(=O)O`: the outcome in test [1], in [2], in [3], in test [4], in [5] and in [6] was inactive. Further, the call in [7] and in [8] was inactive.
Usually AC50 stands for the concentration at which the activity in the assay is half-maximal. For `COc1cc2c(c(OC)c1OC)-c1ccc(OC)c(=O)cc1[C@@H](NC(C)=O)CC2`, the concentration at half-maximal activity (AC50) was 0.0309 µM (active) in test [1]; 79.7 nM (active) in test [4]; 196 nM (active) in [6]; 0.0634 µM (active) in test [7]; 0.133 µM (active) in test [8]. For the same compound, the compound was called inactive in test [9], in test [2], in [3], in test [5] and in test [10].
With `CC(C)C(=O)Nc1ccc([N+](=O)[O-])c(C(F)(F)F)c1`, the concentration at half-maximal activity (AC50) was 50 µM (active) in [1], 67.9 µM (active) in test [2], 25.3 µM (active) in test [7] and 34.3 µM (active) in test [8]. In addition, the call in test [3], in test [4], in test [5] and in test [6] was inactive.
As for `Nc1ccn([C@@H]2O[C@H](CO)[C@@H](O)[C@@H]2O)c(=O)n1`, the outcome in test [1], in test [2], in test [3], in test [4], in test [5] and in test [6] was inactive. Also, the compound was called inactive in test [7] and in [8].
Regarding `Cn1cc[nH]c1=S`, the result in test [1], in test [2], in test [3], in test [4], in test [5] and in [6] was inactive. In addition, the result in test [7] and in test [8] was inactive.
For `CCCCC(CC)C(=O)OCCOCCOCCOC(=O)C(CC)CCCC` (stereo not drawn), the compound was classed as inactive in test [1], in test [9], in test [2], in test [3], in test [4] and in test [5]. Besides, the result in test [6], in test [7], in [8] and in test [10] was inactive.
Consider `CCN(CC)C(=S)SSC(=S)N(CC)CC`, for which the call in [1], in [9], in test [2], in [3], in test [4] and in test [5] was inactive. In addition, the compound was called inactive in [7] and in test [8].
`CC(=O)c1ccccc1`: the outcome in test [1], in test [2], in test [3], in test [4], in [5] and in test [6] was inactive. Also, the compound was called inactive in test [7] and in test [8].
On to `C[C@@H](Oc1ccc(CNC(=O)c2cccnc2Oc2ccc3c(c2)OCO3)c(F)c1)C(=O)O`, for which the result in test [1], in test [2], in test [3], in [4], in test [5] and in test [6] was inactive. Besides, the call in [7] and in [8] was inactive.
Consider `NC(=O)N(O)[C@@H]1COc2cc(OCc3ccccc3)ccc21`, for which the call in test [1], in test [2], in [3], in [4], in test [5] and in test [6] was inactive. The result in test [7] and in [8] was inactive.
As for `C[C@]12C=CC(=O)C=C1CC[C@H]1[C@@H]3C[C@@H](O)[C@](O)(C(=O)CO)[C@@]3(C)C[C@H](O)[C@@]12F`, the compound was called inactive in test [1], in test [2], in test [3], in [4], in test [5] and in test [6]. Besides, the compound was called inactive in [7] and in [8].
For `COS(C)(=O)=O`, the compound was called inactive in test [1], in [2], in test [3], in test [4], in test [5] and in [6]. For the same compound, the result in test [7] and in [8] was inactive.
`CCCCN1C(=O)[C@@H]([C@H](O)C2CCCCC2)NC(=O)C12CCN(Cc1ccc(Oc3ccc(C(=O)O)cc3)cc1)CC2`: the concentration at half-maximal activity (AC50) in test [1] is 6.4 µM (active); in test [3], 4.14 µM (active); in [4], 2240 nM (active); in test [5] it was 21.5 µM (active); in test [6], 4370 nM (active); in test [7], 0.849 µM (active). Moreover, in [8], the AC50 is 2.88 µM (active). For the same compound, in [2], the call was inactive.
`CCc1ccc(O)c(C(C)(C)C)c1`: the call in test [1], in test [2], in test [3], in test [4], in [5] and in [6] was inactive. Further, the outcome in test [7] and in test [8] was inactive.
Consider `O=C1CN(N=Cc2ccc([N+](=O)[O-])o2)C(=O)N1`, for which the call in test [1], in test [3], in test [4], in [5], in test [6] and in test [8] was inactive. For the same compound, the results for the AC50 in test [2] and in test [7] were 80.7 µM (active) and 27.7 µM (active), respectively.
Take `O=C(O)c1cccc(C(=O)O)c1`: the outcome in [1], in test [2], in test [3], in test [4], in test [5] and in [6] was inactive. Also, the outcome in test [7] and in test [8] was inactive.
Take `CCCCCCCC/C=C\CCCCCCCC(=O)OC[C@@H](O)[C@H]1OC[C@H](O)[C@H]1O`: the outcome in [1], in test [2], in [3], in test [4], in test [5] and in [6] was inactive. Besides, the compound was called inactive in [7] and in test [8].
`Cn1c(=O)c2[nH]cnc2n(C)c1=O`: the result in test [1], in [2], in test [3], in [4], in test [5] and in [6] was inactive. Further, the call in test [7] and in test [8] was inactive.
